LANA-H2B inh – blocks KSHV LANA binding to histone H2A/H2B. Q9QR71. cell-free LANA-H2A/H2B peptide, fluorescence polarization. inhibition, % (concentration not given with the values). hit rate 0.6% among 320,000. AID 2629; in the data active = inhibition mostly above about 10%, no sharp cut-off; inactive = mostly below about 6.7%
BCLXL inh – Bcl-xL (human) inhibition. GST-Bcl-xL / FITC-Bim BH3 peptide fluorescence polarization. hit rate 0.7% among 320,000. Q07817. AID 2129. inhibition, % at 10.9 µM;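 active = inhibition above the mean of all tested compounds plus 3 SD, cutoff set per campaign, cut at about 30% in these data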;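 note: 0% = DMSO wells and 100% = unlabeled Bim-BH3 peptide competitor; inhibitors lower millipolarization by displacing the labeled peptide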
CR mimetic SO – caloric restriction mimetics inhibiting age-related superoxide in yeast. S. cerevisiae aged cells, superoxide DHE fluorescence; active compounds read low. superoxide response (% of plate mean), % at 10 µM. hit rate 0.18% among 330,000. AID 2690;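 active = superoxide response under a set limit, about three screen SD below normal, cut at about 65% in these data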;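 note: yeast aged for seven days with compound at 30 °C before DHE staining; 100% = average MFI of all compound-treated wells on the plate with controls excluded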
MCL1-BIM inh – disrupts human MCL1 binding to BIM-BH3 peptide; Q07820; GST-MCL1 / FITC-Bim-BH3 fluorescence polarization; inhibition, % at 10.9 µM; hit rate 0.68% among 320,000;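 active = inhibition above the mean inhibition of all tested compounds plus 3 SD, set per campaign, cut at about 40% in these data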;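 note: 0% = DMSO wells and 100% = unlabeled Bim-BH3 peptide control; higher means more loss of mP so more displacement of Bim peptide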
MEX-5 binding – C. elegans MEX-5 TCR-2 RNA binding activity | Q9XUB2 | MEX-5/FITC-TCR2 RNA binding, fluorescence polarization; active compounds read low | activity score (negative = inhibition of binding), % at 10 µM | hit rate 0.38% among 300,000;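 active = inhibition past about -25% in most replicates, and total fluorescence under double the plate's negative control median, limit read from the data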;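 note: 0% = DMSO and -100% = 5 µM competing unlabeled TCR2 RNA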
Target sequence (Q9XUB2 whole entry, looked up): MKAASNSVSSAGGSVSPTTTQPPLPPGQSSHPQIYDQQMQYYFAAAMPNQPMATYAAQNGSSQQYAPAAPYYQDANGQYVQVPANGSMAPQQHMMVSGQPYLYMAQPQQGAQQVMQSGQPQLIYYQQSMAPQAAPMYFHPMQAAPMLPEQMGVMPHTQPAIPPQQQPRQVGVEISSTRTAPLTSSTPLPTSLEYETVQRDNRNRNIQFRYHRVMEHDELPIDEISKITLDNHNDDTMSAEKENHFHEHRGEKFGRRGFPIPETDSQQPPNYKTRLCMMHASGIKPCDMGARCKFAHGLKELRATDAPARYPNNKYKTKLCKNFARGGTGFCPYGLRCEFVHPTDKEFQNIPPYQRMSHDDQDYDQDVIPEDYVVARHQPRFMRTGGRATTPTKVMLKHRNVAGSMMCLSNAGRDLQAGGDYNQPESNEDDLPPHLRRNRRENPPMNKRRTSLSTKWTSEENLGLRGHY
GLD-1 RNA inh – GLD-1-TGE RNA interaction inhibition (C. elegans). inhibition, % at 5.96 µM. AID 2280. hit rate 0.44% among 320,000. Q17339. purified GLD-1 + fluorescein TGE RNA, fluorescence polarization;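 active = percent inhibition above a per-plate cutoff, the plate mean of test compounds plus 3 SD, cut at about 30% in these data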;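 note: 0% = DMSO wells with GLD-1 and probe and 100% = wells lacking GLD-1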
* = called active by the depositor. Sampled rows, rich in hits. Any-hit rate of the full collection: about 1.9%.

O=C(COc1ccc(Cl)cc1Br)NCC(c1ccco1)N1CCCC1 (stereo unspecified) was read as LANA-H2B inh 0, BCLXL inh 4, CR mimetic SO 123, MCL1-BIM inh 12 and GLD-1 RNA inh 6.
C/C=C/c1ccc(OCCCCN2CC(C)CC(C)C2)c(OC)c1 (stereo unspecified) was read as LANA-H2B inh 195*, BCLXL inh 1, CR mimetic SO 94, MCL1-BIM inh -5, MEX-5 binding 1 and GLD-1 RNA inh -1.
`Cc1ccc(C(=O)N/C(=C/c2ccco2)C(=O)Nc2cccc(C(=O)O)c2)cc1` gave LANA-H2B inh -7, BCLXL inh 16, CR mimetic SO 110, MCL1-BIM inh 11, MEX-5 binding -1 and GLD-1 RNA inh 19.
For N#Cc1ccc[n+](CC(=O)c2ccc(Cl)cc2)c1 the results were LANA-H2B inh -4, BCLXL inh 33*, CR mimetic SO 97, MCL1-BIM inh 40, MEX-5 binding -4 and GLD-1 RNA inh 16.
Screening CN(C(=O)CSc1nc2ccccc2n1C)C1CCS(=O)(=O)C1 (stereo unspecified) returned LANA-H2B inh 4, BCLXL inh -7, CR mimetic SO 82, MCL1-BIM inh -5 and GLD-1 RNA inh -3.
Screening CCN(CC)Cc1ccccc1CNC(=O)c1cccc(S(=O)(=O)Nc2ccc3c(c2)OCO3)c1 returned LANA-H2B inh 2, BCLXL inh 9, CR mimetic SO 93, MCL1-BIM inh 9 and GLD-1 RNA inh 0.
CC(C)[C@H](NC(=O)c1ccccc1Cl)C(=O)OCC(=O)NCc1ccc2c(c1)OCO2 was read as LANA-H2B inh -3, CR mimetic SO 111 and GLD-1 RNA inh 0.
Screening C=CC[C@H](CC(=O)N(CCO)Cc1ccccc1)C(=O)N[C@H](C)COC(=O)[C@@H](CC=C)CC(=O)OC(C)(C)C returned LANA-H2B inh 1, CR mimetic SO 104 and GLD-1 RNA inh 1.
COCCc1nc2ccc(C(=O)N3CCCC(CCCO)C3)cc2o1 (stereo unspecified) was read as LANA-H2B inh 12*, BCLXL inh 1, CR mimetic SO 82, MCL1-BIM inh 4, MEX-5 binding 2 and GLD-1 RNA inh 4.
`Cc1ccsc1CN(C)C(=O)C(NC(=O)c1cccc(S(=O)(=O)N2CCOCC2)c1)C(C)C` (stereo unspecified) gave LANA-H2B inh -1, BCLXL inh 12, CR mimetic SO 104, MCL1-BIM inh 6 and GLD-1 RNA inh 1.
For COc1ccc(-c2cc(C(=O)N3CCOCC3)c3cc(C)ccc3n2)cc1 the results were LANA-H2B inh 18*, BCLXL inh 3, CR mimetic SO 108, MCL1-BIM inh 6, MEX-5 binding 3 and GLD-1 RNA inh 3.
For O=C(CC1SC(N2CCCCC2)=NC1=O)Nc1ccc(C(=O)NCc2ccccc2)cc1 (stereo unspecified) the results were LANA-H2B inh 1, CR mimetic SO 89 and GLD-1 RNA inh -1.
`O=S(=O)(NCCCc1ccccc1)c1ccccc1` gave LANA-H2B inh 1, BCLXL inh 6, CR mimetic SO 96, MCL1-BIM inh 6, MEX-5 binding 2 and GLD-1 RNA inh 3.
Screening CCNC(=S)NC(=NCc1cccnc1)Nc1nc(C)cc(C)n1 returned LANA-H2B inh 0, BCLXL inh 38*, CR mimetic SO 100, MCL1-BIM inh 46*, MEX-5 binding 11 and GLD-1 RNA inh 13.
For Cc1ccc(NC(=O)COC(=O)c2sccc2C)cc1S(=O)(=O)N1CCOCC1 the results were LANA-H2B inh 5, BCLXL inh 2, CR mimetic SO 106, MCL1-BIM inh -13, MEX-5 binding -1 and GLD-1 RNA inh -13.
For COc1cccc(C2C=C(c3ccc(Br)s3)Nc3ncnn32)c1OC (stereo unspecified) the results were LANA-H2B inh 0, BCLXL inh 34*, CR mimetic SO 103, MCL1-BIM inh 32, MEX-5 binding -3 and GLD-1 RNA inh 2.
Screening Cc1cc(O)c(C(C)C)cc1C1(c2cc(C(C)C)c(O)cc2C)OC(=O)c2ccccc21 returned LANA-H2B inh 15*, BCLXL inh -6, CR mimetic SO 99, MCL1-BIM inh -10, MEX-5 binding -3 and GLD-1 RNA inh 1.
COc1ccc(N2CC(C(=O)Nc3nnc(SCC(=O)NCC4CCCO4)s3)CC2=O)cc1 (stereo unspecified) was read as LANA-H2B inh 34*, BCLXL inh 12, CR mimetic SO 99, MCL1-BIM inh 6, MEX-5 binding 1 and GLD-1 RNA inh 2.
Screening COc1cc(N2CCCC2)c(OC)cc1/C=C(/C#N)c1ccc(F)cc1 returned LANA-H2B inh -69*, BCLXL inh -50, CR mimetic SO 115, MCL1-BIM inh -59, MEX-5 binding -2 and GLD-1 RNA inh -42.

Source: PubChem (several laboratories)
